Here are results for 31 compounds from PubChem BioAssay (NCATS).

Inconclusive results are not listed. A call without a number means that no potency is given here. Activity calls are given as the source filed them. Calls come from the whole dose curve; as a rule, active = well fitted curve in the direction sought with a large enough effect; inconclusive = small, poorly fitted or top-dose-only effect, or another doubt; inactive = no such curve, though single readings can be large; an effect the other way counts as inactive or inconclusive.

Assay [1] can be described thus: qHTS assay to identify small molecule inhibitors of chordoma cells - UCH-1 (AID 1259355). Note: nearly all actives have a fitted effect of over 55% in size. Note: potency is the fitted concentration of half-maximal effect; series mostly up to about 46 µM. The gist of the method:
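Cells (800/well) were seeded and left overnight at 37 C, 5% CO2, then treated with drugs at 15 concentrations plus a combination mix of auranofin, camptothecin, doxorubicin, rubitecan and topotecan. Viability after 48hr was read by CellTiter-Glo luminescence.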
On the technique in general: qHTS replaces the single test concentration by a dilution series.

Assay [2] can be described thus: qHTS assay to identify small molecule inhibitors of chordoma cells - UCH-2 (AID 1259356). Note: series mostly up to about 46 µM.

Take `CO[C@H]1C=CO[C@@]2(C)Oc3c(C)c(O)c4c(O)c(c(/C=N/N5CCN(C6CCCC6)CC5)c(O)c4c3C2=O)NC(=O)/C(C)=C\C=C[C@H](C)[C@H](O)[C@@H](C)[C@@H](O)[C@@H](C)[C@H](OC(C)=O)[C@@H]1C`: the Potency result in assay [1] and in assay [2] was “inactive” each time.

As to `CC(C)(C)C(=O)OCOC(=O)[C@@H]1N2C(=O)[C@@H](N=CN3CCCCCC3)[C@H]2SC1(C)C`, the Potency result in assay [1] was “inactive”.

Regarding `O=C(O)CN(CCN(CC(=O)O)CC(=O)O)CC(=O)O`, the Potency entry in assay [1] and in assay [2] was “inactive” throughout.

`COCC(=O)Nc1cc(Sc2ccccc2)ccc1N=C(NC(=O)OC)NC(=O)OC`: the Potency entry in assay [1] and in assay [2] was “inactive” throughout.

In the case of `CO/N=C(\C(=O)N[C@@H]1C(=O)N2C(C(=O)O)=C(CSc3cnns3)CS[C@H]12)c1csc(N)n1`, the Potency entry in assay [1] and in assay [2] was “inactive” each time.

For the compound `CCC(=O)O[C@@H]1CC(=O)O[C@H](C)C/C=C/C=C/[C@H](O)[C@H](C)C[C@H](CC=O)[C@H](O[C@@H]2O[C@H](C)[C@@H](O[C@H]3C[C@@](C)(O)[C@@H](OC(=O)CC)[C@H](C)O3)[C@H](N(C)C)[C@H]2O)[C@H]1OC`, the Potency result in assay [1] and in assay [2] was “inactive” each time.

Consider `O=C(COc1ccc(Cl)cc1)OCCNC12CC3CC(CC(C3)C1)C2`, for which the Potency entry in assay [1] and in assay [2] was “inactive” throughout.

In the case of `CC(NNC(=O)c1ccccc1)c1ccccc1` (stereo not drawn), the Potency result in assay [1] and in assay [2] was “inactive” in each case.

As to `CCCCC(=O)OCC(=O)[C@]1(O)Cc2c(O)c3c(c(O)c2[C@@H](O[C@H]2C[C@H](NC(=O)C(F)(F)F)[C@H](O)[C@H](C)O2)C1)C(=O)c1c(OC)cccc1C3=O`, in assay [1], the Potency was 6.31 µM (active).

Regarding `CO[C@@H]1[C@@H](O[C@@H]2O[C@H](C)[C@@H](O[C@H]3C[C@@](C)(O)[C@@H](O)[C@H](C)O3)[C@H](N(C)C)[C@H]2O)[C@@H](CC=O)C[C@@H](C)[C@@H](O[C@@H]2CC[C@H](N(C)C)[C@@H](C)O2)/C=C/C=C/C[C@@H](C)OC(=O)C[C@H]1O`, the Potency result in assay [1] and in assay [2] was “inactive” each time.

As to `CC(Cc1ccc(O)c(O)c1)C(C)Cc1ccc(O)c(O)c1` (stereo not drawn), in assay [1], the Potency entry is “inactive”.

As to `Cc1cn([C@H]2C[C@H](O)[C@@H](CO)O2)c(=O)[nH]c1=O`, the Potency entry in assay [1] and in assay [2] was “inactive” throughout.

Turning to `COC(F)(F)C(Cl)Cl`, the Potency entry in assay [1] and in assay [2] was “inactive” each time.

For the compound `CC1(C)S[C@@H]2[C@H](NC(=O)[C@@H](NC(=O)N3CCNC3=O)c3ccccc3)C(=O)N2[C@H]1C(=O)O`, the Potency entry in assay [1] and in assay [2] was “inactive” throughout.

As to `Cc1cc(CC(C)CC(C)(C)C)n(O)c(=O)c1` (stereo not drawn) (tested in a mixture with another compound), the Potency result in assay [1] was “inactive”.

For `COC(=O)[C@H]1[C@H]2CC3c4[nH]c5ccccc5c4CCN3C[C@@H]2CC[C@@H]1O` (stereo partly drawn), the Potency entry in assay [1] was “inactive”.

Consider `CCC1OC(=O)C[C@@H](O)[C@H](C)[C@@H](O[C@@H]2O[C@H](C)C[C@H](N(C)C)[C@H]2O)[C@@H](CC=O)C[C@@H](C)C(=O)/C=C/[C@]2(C)OC2C1C` (stereo partly drawn), for which the Potency result in assay [1] and in assay [2] was “inactive” each time.

Consider `NC1C2CN(c3nc4c(cc3F)c(=O)c(C(=O)O)cn4-c3ccc(F)cc3F)CC12` (stereo not drawn), for which the Potency entry in assay [1] is “inactive”.

On to `Oc1cc(O)c2c(c1)OC(c1ccc(O)c(O)c1)C(O)C2` (stereo not drawn), for which the Potency result in assay [1] was “inactive”.

As to `O=S(=O)(O)c1cc(O)c2c(N=Nc3ccc(Nc4ccccc4)c4c(S(=O)(=O)O)cccc34)cc(S(=O)(=O)O)cc2c1`, the Potency in assay [1] was 15.8 µM (active).

Take `CN=C(NC#N)Nc1ccc(C2=NNC(=O)C[C@@H]2C)cc1`: the Potency result in assay [1] was “inactive”.

As to `C=C[C@]1(C)C[C@@H](OC(=O)CSC(C)(C)CNC(=O)[C@H](N)C(C)C)[C@]2(C)[C@H](C)CC[C@]3(CCC(=O)[C@H]32)[C@@H](C)[C@@H]1O`, the Potency entry in assay [1] and in assay [2] was “inactive” in each case.

Turning to `NC(=O)c1ncn(C2OC(CO)C(O)C2O)n1` (stereo not drawn), the Potency result in assay [1] was “inactive”.

Consider `CCCCCCC(O)C/C=C/CCCCCCCC(=O)O` (stereo not drawn), for which the Potency result in assay [1] is “inactive”.

As for `CCCCCC(CC)COC(=O)CC(C(=O)OCC(CC)CCCC)S(=O)(=O)O` (stereo not drawn), in assay [1], the Potency entry is “inactive”.

For the compound `CN1C(=O)CN2CCc3ccccc3C2c2cc(Cl)ccc21` (stereo not drawn), the Potency result in assay [1] and in assay [2] was “inactive” each time.

Consider `COc1ccc(CCNC[C@H](O)c2ccc(O)cc2)cc1OC`, for which the Potency result in assay [1] and in assay [2] was “inactive” each time.

`CCOC(=O)C1=CC2(CC)CCCN3CCc4c(n1c1ccccc41)C32` (stereo not drawn): the Potency result in assay [1] is “inactive”.

For the compound `Cc1c(C)c2c(c(C)c1O)CC[C@@](C)(CCC[C@@H](C)CCC[C@@H](C)CCCC(C)C)O2`, in assay [1], the Potency entry is “inactive”.

Regarding `CCCCC(=O)N(Cc1ccc(-c2ccccc2-c2nn[nH]n2)cc1)[C@@H](C(=O)O)C(C)C`, the Potency entry in assay [1] and in assay [2] was “inactive” in each case.

Consider `CNc1cc(OC)c(C(=O)N[C@H]2CCN(Cc3ccccc3)[C@H]2C)cc1Cl`, for which the Potency result in assay [1] and in assay [2] was “inactive” throughout.
